From PubChem BioAssay (Tox21)
Inconclusive results are not listed. A number with no mark means an inactive call. Calls of active or inactive are those of the source. The call rests on the fitted dose curve; in most records, active means well fitted cell-killing curve with a large enough effect in the repeat runs; inconclusive means weak or mixed curves, or effect the other way; inactive means flat fitted curve, though single readings scatter.

Assay: cAMP Responsive Elements (CRE) small molecule antagonists, cell-based qHTS assay: qHTS cell viability counter screen (AID 2060913); further: nearly all actives have a fitted effect of over 40% in size
Details: CRE-bla HEK293T viability, CellTiter-Glo luminescence, 5 h; series mostly up to 92.4 µM; viability change, negative = cytotoxic: at the top concentration
Description: U.S. Tox21 Program National Center for Advancing Translational Sciences [NCATS] Division of Preclinical Innovation [DPI] U.S. Environmental Protection Agency [EPA] National Institutes of Environmental Health Sciences [NIEHS] National Toxicology Program [NTP] U.S. Food and Drug Administration [FDA] Tox21 Assay Overview: CREB (cyclic-AMP Responsive Element Binding Protein) is a cellular transcription factor. It binds to certain DNA sequences called cAMP Responsive Elements (CRE) and regulates the transcription of the genes. […] This cell line can be used to find agonists/antagonists of the cyclic AMP signaling pathway. The activation of the report gene under culture conditions can be detected by fluorescence intensity. This cell line has been used to screen the Tox21 10K compound library to identify agonists that induce oxidative stress. The cytotoxicity of the Tox21 compound library against the CRE-bla cell line was tested in parallel by measuring the cell viability using CellTiter-Glo assay (Promega, Madison, WI) in the same wells.
Tox21 Assay Protocol Summary: CRE-bla Hek 293T cells were suspended in assay medium (DMEM containing 10% dialyzed FBS, 0.1 mM NEAA, 1 mM sodium pyruvate and 25 mM HEPES) and dispensed at 2,000 cells/4 uL /well into 1536-well black wall/clear bottom plates using a Multidrop Combi (ThermoFisher Scientific, Waltham, MA) dispenser. After the assay plates were incubated at 37 C/5% CO2 for 18 hrs, 23 nL of compounds dissolved in DMSO, positive controls or DMSO only was transferred to the assay plate by a pintool workstation (Kalypsys, San Diego, CA), followed by addition of 1 uL of 1.25uM NKH477 (0.25 uM as final concentration) in assay medium using a Flying Reagent Dispenser (Aurora Discovery, San Diego, CA). The plates were incubated at 37 C and 5% CO2 for 3 hrs. Then 1 uL of LiveBLAzer B/G FRET substrate (Invitrogen, Carlsbad, CA) was added to each well using Bioraptr Flying Reagent Dispenser (FRD, Aurora Discovery, San Diego, CA). The plates were incubated at room temperature for 2 h, then fluorescence intensities were measured using an Envision plate reader (PerkinElmer, Shelton, CT) at Excitation 405nm, Emission 460nm and 530nm. The % activity was determined from the ratio of 460nm/530nm. For cell viability readout that measures cytotoxicity, 4 uL /well of CellTiter-Glo reagent was added into the assay plates using Bioraptr FRD. After 30 min incubation at room temperature, the luminescence intensity in the assay plates was measured using a ViewLux (PerkinElmer, Shelton, CT) plate reader.
On the % scale 0 is the no-effect control and ±100 the full control effect.

| Compound | viability change, negative = cytotoxic | Potency |
| --- | --- | --- |
| CC1(CN2CCC(n3c(=O)[nH]c4ccccc43)CC2)OCc2ccccc2-n2cccc21 (stereo not given) | -4.36% [at 42.5 µM] |  |
| CC(=O)Nc1ccc(S(=O)(=O)Nc2cc(C)on2)cc1 | 0.632% [at 42.5 µM] |  |
| CC(c1cc2ccccc2s1)N(O)C(N)=O (stereo not given) |  | inactive |
| CCOC(=O)[C@H](CCc1ccccc1)N[C@@H](C)C(=O)N1C(=O)N(C)C[C@H]1C(=O)O | -0.436% [at 42.5 µM] |  |
| CN(C)CCc1c[nH]c2ccc(CS(=O)(=O)N3CCCC3)cc12 | 6.99% [at 42.5 µM] |  |
| CCCN(CCC)S(=O)(=O)c1ccc(C(=O)O)cc1 |  | inactive |
| Cc1cc(=O)[nH]c(=S)[nH]1 |  | inactive |
| CCCCOC(=O)CC#N | -6.72% |  |
| CC(C(=O)O)c1cccc(C(=O)c2ccccc2)c1 (stereo not given) |  | inactive |
| Cl/C(=C\n1cncn1)c1ccc(Cl)cc1Cl | -4.49% [at 42.5 µM] |  |
| Cc1cccc(C(=O)O)c1[N+](=O)[O-] | -3.4% |  |
| Oc1ccc(Nc2ccccc2)cc1 | 0.474% |  |
| CCCCCCCCCCCCCCCCCC(=O)OCC(O)CO (stereo not given) |  | inactive |
| CCOC(=O)C(C)C(C)=O (stereo not given) | -7.86% |  |
| COc1ncnc(NS(=O)(=O)c2ccc(N)cc2)c1OC | 7.05% [at 42.5 µM] |  |
| CCCCC(CC)COC(=O)c1ccccc1 (stereo not given) | -4.03% |  |
| O=C(O)Cc1cc(I)c(Oc2cc(I)c(O)c(I)c2)c(I)c1 | -16.9% [at 42.5 µM] |  |
| CC(C)COC(=O)CCCCC(=O)OCC(C)C | 6.05% |  |
| O=C1NC(=O)C2CC=CCC12 (stereo not given) | -4.8% |  |
| CCC(=O)OC(=O)CC | -12.6% |  |

| Compound | viability change, negative = cytotoxic | Potency |
| --- | --- | --- |
| NC(=O)N[C@@H](CCC(=O)O)C(=O)O | -0.258% [at 42.5 µM] |  |
| CC/C=C\C#N | -10.9% |  |
| Cc1oc2c(NC(=O)c3c(Cl)cccc3Cl)cccc2c1C(C)(C)O | -5.8% |  |
| O=C(O)CC(=O)O | 3.73% |  |
| CSc1ccc(/C=C2/C(C)=C(CC(=O)O)c3cc(F)ccc32)cc1 | -2.68% [at 42.5 µM] |  |
| O=C(c1ccc(O)cc1)c1ccc(O)cc1 | -10.2% |  |
| O=C(CN1CCN(Cc2ccc3c(c2)OCO3)CC1)N1c2ccccc2Sc2ccccc21 | 2.38% [at 42.5 µM] |  |
| O=c1[nH]c(=O)n([C@H]2C[C@H](O)[C@@H](CO)O2)cc1Br |  | inactive |
| C=C(C)C(=O)OCC(CC)(COC(=O)C(=C)C)COC(=O)C(=C)C |  | inactive |
| COC(=O)C1CCC(C(=O)OC)CC1 (stereo not given) |  | inactive |
| O=C(OCC(COC(=O)c1cccnc1)(COC(=O)c1cccnc1)COC(=O)c1cccnc1)c1cccnc1 | 7.93% [at 42.5 µM] |  |
| O=C1NCCN1 | 0.736% |  |
| NC(Cc1c[nH]c2ccccc12)C(=O)O (stereo not given) | 16.1% [at 42.5 µM] |  |
| O=C(O[C@@H]1Cc2c(O)cc(O)cc2O[C@@H]1c1cc(O)c(O)c(O)c1)c1cc(O)c(O)c(O)c1 |  | inactive |
| CCOc1ccc(NC(=O)OC(C)C)cc1OCC | -2.31% |  |
| COC(C)COC(C)COC(C)CO (stereo not given) |  | inactive |
| O=C(O)CCC(=O)O |  | inactive |
| CCN(O)CC | 4.85% |  |
| O=C(O)CCC(=O)C(=O)O | -0.0723% |  |
| CN1CCC(N(Cc2cccs2)c2ccccc2)CC1 | -2.25% [at 42.5 µM] |  |
